Pf growth 96h – P. falciparum growth inhibition at 96 hour, primary screen for plastid delayed-death inhibitors; P. falciparum luciferase reporter growth, 96 h; Potency, µM (highest dose often 28.7 µM), for inactives: top-dose activity change, negative = inhibition, hits mostly inhibitors; 6.9% of 320,000 active; note: % is set by controls: 0 for no effect and ±100 for the full control effect
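Compounds incubated with erythrocytes infected by luciferase-expressing P. falciparum (2% hematocrit, 0.05% parasitemia final) for 96 hours, 37 C in 5% CO2. Growth inhibition scored as decreased luciferase luminescence.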
SARS PLP yeast – SARS-CoV PLP inhibition in yeast; 0.19% of 330,000 active; S. cerevisiae expressing SARS-CoV PLpro, growth rescue; Potency, µM (titrated, usually from 32.9 µM), without a hit: top-dose activity, positive = growth rescue, most hits filed as activators; calls by dose curve; note: 0% is about no effect; nearly all actives have a fitted effect of over 55% in size
Sm TGR block – blocks Schistosoma mansoni thioredoxin glutathione reductase. 3% of 360,000 active. Q962Y6. purified TGR, DTNB reduction, TNB absorbance 405 nm. Potency, µM (highest dose often 114 µM), inactives show at the top dose activity change, negative = inhibition, actives largely listed as inhibitors. AID 485364; note: % is set by controls: 0 for no effect and ±100 for the full control effect; nearly all actives have a fitted effect of over 60% in size
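TGR 20 nM + NADPH 100 uM (dispensed conc.), cpd preinc 15 min RT; start with NADPH (500 uM addition) then DTNB (15 mM addition). Kinetic TNB absorbance, 405 nm filter. Four-parameter Hill fit across titration.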
Pf growth 48h – inhibits P. falciparum growth in the first generation, 48 h. Potency, µM (top dose mostly 28.7 µM), inactives show at the highest dose activity change, negative = inhibition, usual class: inhibitors. P. falciparum luciferase growth in erythrocytes, 48 h. 5.9% of 310,000 active. AID 504832; note: % is set by controls: 0 for no effect and ±100 for the full control effect
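Erythrocytes infected with P. falciparum carrying an integrated firefly luciferase reporter (2% hematocrit, 0.1% parasitemia final) were exposed to compounds in RPMI 1640 with 0.5% Albumax at 37 C, 5% CO2. Growth inhibition was scored as reduced luminescence.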
Numbers without * were called inactive; ? = inconclusive; / = no result given; ! = not active in a repeat. The list is not random: actives were taken first. Their share in the collection is about 12%. Unless noted, calls come from the whole dose curve; as a rule, active = well fitted curve in the direction sought with a large enough effect; inconclusive = small, poorly fitted or top-dose-only effect, or another doubt; inactive = no such curve, though single readings can be large; an effect the other way counts as inactive or inconclusive. Potency is the fitted concentration of half-maximal effect.

SMILES | Pf growth 96h | SARS PLP yeast | Sm TGR block | Pf growth 48h
O=c1c(Cl)c(Cl)cnn1Cc1ccccc1Cl | ? | -48.1% | 12.6µM* | -0.9%
COC(=O)[C@@]12CCCCN1[C@H](c1ccc(-c3ccc(F)cc3)c(OC)c1)[C@@H]1C(=O)N(C)C(=O)[C@@H]12 | 11.7µM* | -0.4% | -26.8% | 13.1µM*
COc1ccc(Br)cc1CNC(=O)c1cnc2sc(N3CCC(C)CC3)nn2c1=O | / | / | 17.2% | /
CNC(=O)COc1ccccc1C(=O)Nc1ccc2c(c1)oc1ccccc12 | 4.65µM* | -4.8% | -22.6% | /
O=C(NCCSc1c(-c2ccccc2)[nH]c2ccccc12)c1cc2ccccc2oc1=O | -27.5% | -8.7% | 0.1% | -15.9%
O=C(Nc1ccccc1C(=O)NC1CCCCC1)c1ccccc1 | 6.57µM* | -2.2% | -30.3% | ?
COc1ccc(NC(=O)c2cncc(Br)c2)c(S(=O)(=O)N2CCOCC2)c1 | 10.4µM* | -0.8% | -8.8% | ?
CCN1C(=O)[C@H]2[C@@H](c3ccc(-c4ccc(Cl)c(Cl)c4)cc3)N[C@@](Cc3ccccc3)(C(=O)OC)[C@H]2C1=O | ? | -3.1% | -28.0% | ?
O=C(NCc1cccc(Cl)c1)NCc1noc2ccccc12 | / | / | 3.7% | /
COc1cc(OC)cc(C(=O)Nc2nc(CC(=O)NCc3ccc(F)cc3)cs2)c1 | 11.7µM* | -0.2% | -1.2% | ?
COc1ccc(NC(=S)NNC(=S)Nc2cccc(C(F)(F)F)c2)cc1 | ? | -1.5% | 2.3% | ?
CN(C)CCN(C(=O)CCS(=O)(=O)c1ccccc1)c1nc2cc3c(cc2s1)OCO3 | -0.5% | 37.5% | ? | 10.5%
COc1ccc(-n2c(Cc3cccn3C)nnc2SCC(=O)Nc2cccc(C)c2C)cc1 | ? | 17.9% | ? | ?
Cc1cccc(C(=O)NC2(C(F)(F)F)N=C(c3ccccc3)N(C3CCCCC3)C2=O)c1 (stereo unspecified) | / | / | 6.3% | /
C[C@@]12C(=O)Nc3cc(Cl)ccc3C(=O)N1[C@H]1c3ccccc3OC[C@@H]1[C@@H]2c1ccccc1 | 9.28µM* | 0.9% | -14.5% | ?
O=C(COC(=O)C1=COCCO1)NC1CCCCC1 | 51.2% | -2.2% | -9.2% | 53.4%
O=C1CC(c2nnc(Cc3ccccc3Cl)o2)CN1c1ccccc1 (stereo unspecified) | / | / | 1.5% | /
O=C(Nc1ccncc1)c1cn(-c2ccccc2)nc1-c1cccs1 | 2.94µM* | -31.4% | 10.7% | /
Cc1ccc(NC(=O)Cn2nc(N3CCN(c4ccccc4)CC3)ccc2=O)cc1F | / | / | 0.4% | /
CC(C)CNC(=O)c1ccccc1NC(=O)c1ccc(CN2CCOCC2)cc1 | 30.4% | -6.4% | -2.0% | 8.28µM*
COc1ccc(OC)c(Nc2nc(NCCO)c3ccccc3n2)c1 | ? | -1.4% | 0.0% | 2.08µM*
CCC(C)Sc1ccc([C@H]2N[C@@](CC(C)C)(C(=O)OC)[C@H]3C(=O)N(CC)C(=O)[C@@H]23)cc1 (stereo partly specified) | ? | -8.0% | -28.5% | 9.28µM*
Cc1ccc(C2C(C#N)=C(N)Oc3c2oc(CO)cc3=O)o1 (stereo unspecified) | -15.2% | 11.0% | 39.8µM* | 23.1%
Cc1nc2sccn2c1-c1csc(NCc2ccccc2)n1 | 74.2% | -1.1% | -6.8% | 13.1µM*
CC1CCC(NC(=O)COC(=O)CNC(=O)c2ccc3ccccc3c2)CC1 (stereo unspecified) | -15.8% | -1.0% | -15.4% | 2.3%
SMILES | Pf growth 96h | SARS PLP yeast | Sm TGR block | Pf growth 48h
COc1ccc(C)cc1NC(=O)NCc1ccc2c(c1)CCN2C(=O)c1ccccc1 | / | / | -3.7% | /
Cc1ccc(CSc2nn3c(=O)c(C)nnc3s2)cc1 | ? | 8.5% | -3.5% | 8.28µM*
Cc1ccc(C(=O)CSc2nc(-c3ccccc3)cc(=O)[nH]2)cc1 | -4.7% | 0.9% | 9.6% | ?
COc1ccccc1NS(=O)(=O)c1ccc(C(=O)N2CCCCCC2)cc1 | / | -7.2% | / | /
Cc1ccc(S(=O)(=O)N2CCN(C(=O)c3n[nH]c4ccccc34)CC2)cc1 | 11.7µM* | -2.7% | 2.8% | 2.62µM*
COc1ccc(S(=O)(=O)N2CCC(C(=O)Nc3ccc(Oc4ccccc4)cc3)CC2)cc1OC | / | / | 2.5% | /
Cc1cc(C)c(NC(=O)CCCN2CCOCC2)c(C)c1 | 20.6% | -1.3% | 4.2% | 4.6%
Cc1ccc(F)cc1NC(=O)N1CCN(c2ccnc3cc(Cl)ccc23)CC1 | 6.57µM* | -5.0% | 2.9% | ?
COc1ccc(C(=O)NCCn2cc(SCC(=O)Nc3ccc4c(c3)OCCO4)c3ccccc32)cc1OC | / | / | 3.3% | /
COC(=O)c1ccc(OC(=O)c2ccc(OCc3c(C)noc3C)c(OC)c2)cc1 | 10.4µM* | 6.7% | 29.6% | 14.5%
CCc1ccccc1NC(=O)c1ccc(-n2c(C)ccc2C)cc1 | 14.7µM* | -3.2% | ? | ?
O=C(NCc1ccc2c(c1)OCO2)c1ccc2c(c1)N(Cc1c(F)cccc1Cl)C(=O)CS2 | -77.0% | 10.6% | ? | 11.7µM*
CCOC(=O)c1scc(-c2ccc(C)cc2)c1S(=O)(=O)Nc1cccc(CC)c1 | / | / | -3.6% | /
COc1ccccc1Nc1c([N+](=O)[O-])cc(C)cc1[N+](=O)[O-] | 10.4µM* | 0.5% | 0.6% | 4.4%
O=C(C(=O)N1CCCC1)c1c(-c2ccccc2)[nH]c2ccccc12 | -6.0% | -1.5% | -8.0% | /
COc1ccc(OC)c(N2Cc3cc(C)c(C)cc3C2)c1 | / | ? | 44.7µM* | 2.94µM*
COc1ccc(S(=O)(=O)N2CCOCC2)cc1NC(=O)c1cccc(Cl)c1 | -8.4% | 1.9% | 2.7% | 22.4%
c1nc(N2CCCCC2)c2[nH]cnc2n1 | 13.1µM* | 6.7% | -12.2% | -8.0%
CN1CCN(C(=O)c2ccc(N(Cc3ccc(Cl)cc3)S(C)(=O)=O)cc2)CC1 | ? | 3.4% | 2.9% | 1.8%
C=CCOC(=O)C1=C(C)NC(SCC(N)=O)=C(C#N)C1c1ccc(C)cc1 (stereo unspecified) | ? | 0.8% | -9.6% | -7.3%
COc1cc(-c2nc3cnccn3c2NC(C)(C)CC(C)(C)C)ccc1O | ? | -0.9% | 4.3% | ?
CCOc1ccc2nc(Cl)c(CN(C(=O)c3cnccn3)C3CCCC3)cc2c1 | 13.8% | -1.9% | -6.5% | ?
COC(=O)c1cc(NC(=O)COC(=O)CN2C(=O)C3CC=CCC3C2=O)cc(C(=O)OC)c1 (stereo unspecified) | 36.0% | 5.5% | 2.1% | 13.9%
COc1ccc2c(c1)nc(SCC(=O)c1ccc(Br)s1)n2C | 0.0% | 8.6% | 31.6µM* | ?
Clc1ccc(CSc2nnc(-c3ccccn3)n2Cc2ccco2)c(Cl)c1 | 14.7µM* | 5.7% | 0.0% | ?
CC(C)c1ccc(NC(=O)C2CCN(S(=O)(=O)c3ccc4c(c3)NC(=O)CO4)CC2)cc1 | 7.3% | 3.9% | -2.6% | ?
O=C(CSc1nc(SCC(=O)NCc2ccccc2)n(-c2ccccc2)n1)NCc1ccccc1 | 9.28µM* | 4.3% | ? | /

High-throughput results deposited in PubChem BioAssay by National Center for Advancing Translational Sciences (NCATS).
